Common to all, as to assay: DAPPL (digital affinity profiling via proximity ligation, sequencing); 10 mM Tris-HCl pH 7.5, 50 mM NaCl, 1 mM DTT, 4% glycerol, room temperature, 30 min; GST-TFs on glutathione beads, 16-mer random dsDNA library, 0.1% formaldehyde crosslink after washing; high values mean tight binding
One experiment deals with T1, FEV (Homo sapiens, UniProt Q99581 1-238).
T1 sequence: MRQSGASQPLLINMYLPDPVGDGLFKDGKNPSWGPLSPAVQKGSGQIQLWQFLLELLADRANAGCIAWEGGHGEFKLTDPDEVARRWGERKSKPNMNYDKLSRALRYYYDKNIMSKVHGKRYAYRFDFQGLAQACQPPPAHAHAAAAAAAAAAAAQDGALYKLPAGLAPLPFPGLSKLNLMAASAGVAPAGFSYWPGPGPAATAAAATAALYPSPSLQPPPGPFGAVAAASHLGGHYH
Conditions: protein: recombinant; tags: N-terminal GST; dsDNA, one strand shown. Put shortly:
(§1)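 Each value of binding signal is a hexamer's read frequency for a factor divided by the same hexamer's frequency in the tag-only sample. Barcoded, bead-captured GST fusions of human transcription factors made in yeast were pooled with that sample and incubated with 200 nmole of a random double-stranded 16-mer DNA library in Tris/NaCl/DTT/glycerol buffer at room temperature for 30 min. Washing, 0.1% formaldehyde crosslinking, proximity ligation, PCR and Illumina NextSeq500 sequencing followed.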

In the next experiment the target is ETV5 (Homo sapiens, UniProt P41161 1-510). Conditions: protein: recombinant; tags: N-terminal GST; dsDNA, one strand shown. Put shortly: as §1
Sequence of ETV5 (P41161 whole entry): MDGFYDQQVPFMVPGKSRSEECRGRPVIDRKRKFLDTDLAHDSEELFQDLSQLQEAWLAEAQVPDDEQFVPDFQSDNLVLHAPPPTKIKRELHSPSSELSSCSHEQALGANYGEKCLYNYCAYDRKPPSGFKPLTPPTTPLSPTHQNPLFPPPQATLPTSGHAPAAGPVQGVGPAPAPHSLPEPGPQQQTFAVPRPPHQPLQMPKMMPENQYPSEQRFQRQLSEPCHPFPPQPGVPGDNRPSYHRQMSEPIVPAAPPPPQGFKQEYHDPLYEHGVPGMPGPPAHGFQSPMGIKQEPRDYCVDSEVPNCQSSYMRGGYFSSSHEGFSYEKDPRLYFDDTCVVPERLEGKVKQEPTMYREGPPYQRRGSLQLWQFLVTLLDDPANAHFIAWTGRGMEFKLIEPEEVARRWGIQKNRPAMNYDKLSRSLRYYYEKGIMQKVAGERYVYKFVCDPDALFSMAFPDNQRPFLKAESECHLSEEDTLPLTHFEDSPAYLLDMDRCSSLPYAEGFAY
The next experiment has as its target HSF1 (Homo sapiens, UniProt Q00613 1-529). The settings on record: protein: recombinant; tags: N-terminal GST; chain copies: 3; dsDNA, one strand shown. Put shortly:
as §1

For another experiment, the target named is T2, SPIC (Homo sapiens, UniProt Q8N5J4 1-248).
T2 sequence: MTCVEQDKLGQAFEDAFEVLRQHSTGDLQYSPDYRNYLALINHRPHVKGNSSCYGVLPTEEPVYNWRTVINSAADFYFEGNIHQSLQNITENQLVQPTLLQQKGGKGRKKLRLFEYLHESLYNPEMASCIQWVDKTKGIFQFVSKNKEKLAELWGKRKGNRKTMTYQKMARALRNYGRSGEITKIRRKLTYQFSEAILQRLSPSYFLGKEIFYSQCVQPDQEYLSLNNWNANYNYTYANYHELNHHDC
Conditions: protein: recombinant; tags: N-terminal GST; dsDNA, one strand shown. Put shortly: as §1

The next experiment addresses ELF4 (Homo sapiens, UniProt Q99607 1-663). The settings on record: protein: recombinant; tags: N-terminal GST; dsDNA, one strand shown. Put shortly:
as §1

In another experiment the target is T3, ELK4 (Homo sapiens, UniProt P28324-2 1-405).
T3 sequence: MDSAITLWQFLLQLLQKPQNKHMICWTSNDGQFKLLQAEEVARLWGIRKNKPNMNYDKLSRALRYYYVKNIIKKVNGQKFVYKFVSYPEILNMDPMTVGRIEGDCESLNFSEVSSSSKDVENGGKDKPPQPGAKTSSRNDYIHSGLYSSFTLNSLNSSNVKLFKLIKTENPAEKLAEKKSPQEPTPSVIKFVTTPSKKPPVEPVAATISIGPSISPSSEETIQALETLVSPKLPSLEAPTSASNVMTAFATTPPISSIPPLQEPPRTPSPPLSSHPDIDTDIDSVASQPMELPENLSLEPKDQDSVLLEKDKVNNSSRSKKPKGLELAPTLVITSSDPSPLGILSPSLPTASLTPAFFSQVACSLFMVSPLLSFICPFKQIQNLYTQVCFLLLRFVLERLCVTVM
The settings on record: protein: recombinant; tags: N-terminal GST; dsDNA, one strand shown. An outline of the steps: as §1

The target of the next experiment is T4, ETV2 (Homo sapiens, UniProt O00321 1-342).
T4 sequence: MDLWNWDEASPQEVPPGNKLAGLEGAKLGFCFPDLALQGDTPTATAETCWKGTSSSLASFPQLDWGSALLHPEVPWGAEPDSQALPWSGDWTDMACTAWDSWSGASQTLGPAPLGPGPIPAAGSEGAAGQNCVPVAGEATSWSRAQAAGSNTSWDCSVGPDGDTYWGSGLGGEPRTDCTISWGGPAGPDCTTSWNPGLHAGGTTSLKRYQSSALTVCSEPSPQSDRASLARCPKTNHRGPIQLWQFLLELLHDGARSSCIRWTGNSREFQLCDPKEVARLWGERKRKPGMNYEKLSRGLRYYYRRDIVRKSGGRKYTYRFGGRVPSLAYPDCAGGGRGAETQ
The settings on record: protein: recombinant; tags: N-terminal GST; dsDNA, one strand shown. An outline of the steps:
as §1

The next experiment concerns the target T5, ELF3 (Homo sapiens, UniProt P78545 1-371).
T5 sequence: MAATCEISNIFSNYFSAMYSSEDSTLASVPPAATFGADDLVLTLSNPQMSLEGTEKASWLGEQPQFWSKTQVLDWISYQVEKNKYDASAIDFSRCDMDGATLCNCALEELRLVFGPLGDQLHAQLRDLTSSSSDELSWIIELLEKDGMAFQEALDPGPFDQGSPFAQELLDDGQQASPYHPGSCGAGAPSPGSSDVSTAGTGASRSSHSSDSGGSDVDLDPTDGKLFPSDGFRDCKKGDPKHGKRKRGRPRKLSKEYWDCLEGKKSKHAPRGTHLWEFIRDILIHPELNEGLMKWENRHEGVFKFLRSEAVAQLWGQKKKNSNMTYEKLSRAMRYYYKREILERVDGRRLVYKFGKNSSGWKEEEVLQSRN
Conditions: protein: recombinant; tags: N-terminal GST; dsDNA, one strand shown. An outline of the steps: as §1

A further experiment addresses CRX (Homo sapiens, UniProt O43186 1-299). The settings on record: protein: recombinant; tags: N-terminal GST; dsDNA, one strand shown. Put shortly: as §1
The next experiment has as its target ETV1 (Homo sapiens, UniProt P50549 1-477). The settings on record: protein: recombinant; tags: N-terminal GST; dsDNA, one strand shown. Put shortly: as §1
The target in the next experiment is T6, ERF (Homo sapiens, UniProt P50548 1-548).
T6 sequence: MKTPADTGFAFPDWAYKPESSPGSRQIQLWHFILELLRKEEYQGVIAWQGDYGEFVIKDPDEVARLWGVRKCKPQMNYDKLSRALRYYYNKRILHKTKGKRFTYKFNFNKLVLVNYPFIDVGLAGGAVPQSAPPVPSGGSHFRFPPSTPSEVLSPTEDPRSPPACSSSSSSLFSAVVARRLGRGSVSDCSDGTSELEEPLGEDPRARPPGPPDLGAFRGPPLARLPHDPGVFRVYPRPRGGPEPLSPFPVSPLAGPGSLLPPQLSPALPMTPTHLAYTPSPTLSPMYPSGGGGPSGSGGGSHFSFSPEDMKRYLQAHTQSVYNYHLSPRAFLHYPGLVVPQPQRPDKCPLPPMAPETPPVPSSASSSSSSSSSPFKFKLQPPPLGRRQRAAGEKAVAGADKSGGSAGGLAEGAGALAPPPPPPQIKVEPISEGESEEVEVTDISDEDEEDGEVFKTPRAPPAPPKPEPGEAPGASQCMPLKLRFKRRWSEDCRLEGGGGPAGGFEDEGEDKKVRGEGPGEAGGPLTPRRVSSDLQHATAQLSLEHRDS
Conditions: protein: recombinant; tags: N-terminal GST; dsDNA, one strand shown. Put shortly: as §1

Another experiment has as its target T7, ETV3L (Homo sapiens, UniProt Q6ZN32 1-361).
T7 sequence: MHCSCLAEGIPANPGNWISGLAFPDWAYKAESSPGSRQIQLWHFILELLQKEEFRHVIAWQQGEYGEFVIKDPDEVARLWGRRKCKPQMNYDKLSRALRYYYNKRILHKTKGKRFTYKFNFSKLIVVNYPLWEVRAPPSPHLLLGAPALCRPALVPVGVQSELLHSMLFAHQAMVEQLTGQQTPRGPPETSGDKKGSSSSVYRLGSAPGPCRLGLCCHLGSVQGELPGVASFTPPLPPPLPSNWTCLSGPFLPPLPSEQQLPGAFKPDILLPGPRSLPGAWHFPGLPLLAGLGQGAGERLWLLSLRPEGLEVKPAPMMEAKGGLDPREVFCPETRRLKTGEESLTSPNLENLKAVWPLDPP
Conditions: protein: recombinant; tags: N-terminal GST; dsDNA, one strand shown. Put shortly: as §1

In the next experiment the target is T8, ETS2 (Homo sapiens, UniProt P15036 1-469).
T8 sequence: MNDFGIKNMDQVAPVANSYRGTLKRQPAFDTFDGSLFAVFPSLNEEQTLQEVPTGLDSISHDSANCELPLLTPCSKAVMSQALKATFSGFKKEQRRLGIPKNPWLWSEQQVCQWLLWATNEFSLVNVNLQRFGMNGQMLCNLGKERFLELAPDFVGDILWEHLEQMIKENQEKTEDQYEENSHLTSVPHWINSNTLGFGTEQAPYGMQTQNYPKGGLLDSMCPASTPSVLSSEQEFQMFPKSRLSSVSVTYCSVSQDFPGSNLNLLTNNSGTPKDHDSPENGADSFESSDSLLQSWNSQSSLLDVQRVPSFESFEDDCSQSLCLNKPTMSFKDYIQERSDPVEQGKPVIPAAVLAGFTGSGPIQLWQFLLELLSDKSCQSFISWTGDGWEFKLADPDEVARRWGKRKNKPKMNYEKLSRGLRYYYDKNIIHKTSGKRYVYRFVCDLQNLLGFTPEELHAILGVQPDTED
Conditions: protein: recombinant; tags: N-terminal GST; dsDNA, one strand shown. An outline of the steps:
as §1

In the next experiment the target is T9, SPDEF (Homo sapiens, UniProt O95238 1-335).
T9 sequence: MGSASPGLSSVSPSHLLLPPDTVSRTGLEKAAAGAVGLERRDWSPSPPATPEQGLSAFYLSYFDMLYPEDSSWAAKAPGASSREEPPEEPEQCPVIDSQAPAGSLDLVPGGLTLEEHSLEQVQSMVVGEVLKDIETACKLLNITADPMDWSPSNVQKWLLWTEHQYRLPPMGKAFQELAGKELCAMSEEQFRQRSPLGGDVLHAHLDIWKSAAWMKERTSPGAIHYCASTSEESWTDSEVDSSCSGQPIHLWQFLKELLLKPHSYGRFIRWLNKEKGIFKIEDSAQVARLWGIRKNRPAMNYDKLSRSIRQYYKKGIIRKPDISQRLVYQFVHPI
The settings on record: protein: recombinant; tags: N-terminal GST; dsDNA, one strand shown. Put shortly:
as §1

For another experiment, the target named is T10, ETV7 (Homo sapiens, UniProt Q9Y603 1-341).
T10 sequence: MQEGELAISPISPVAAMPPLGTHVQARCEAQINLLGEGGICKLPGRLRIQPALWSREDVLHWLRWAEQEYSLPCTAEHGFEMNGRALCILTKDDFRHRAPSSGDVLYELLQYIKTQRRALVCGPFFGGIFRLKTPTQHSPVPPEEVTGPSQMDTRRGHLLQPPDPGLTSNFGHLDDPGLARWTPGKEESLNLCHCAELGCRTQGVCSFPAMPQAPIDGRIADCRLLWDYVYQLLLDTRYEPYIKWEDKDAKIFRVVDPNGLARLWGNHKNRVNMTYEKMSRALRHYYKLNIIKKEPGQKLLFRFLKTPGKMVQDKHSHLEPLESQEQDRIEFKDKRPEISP
Conditions: protein: recombinant; tags: N-terminal GST; dsDNA, one strand shown. An outline of the steps:
as §1

The target in a further experiment is T11, ELF5 (Homo sapiens, UniProt Q9UKW6-2 1-255).
T11 sequence: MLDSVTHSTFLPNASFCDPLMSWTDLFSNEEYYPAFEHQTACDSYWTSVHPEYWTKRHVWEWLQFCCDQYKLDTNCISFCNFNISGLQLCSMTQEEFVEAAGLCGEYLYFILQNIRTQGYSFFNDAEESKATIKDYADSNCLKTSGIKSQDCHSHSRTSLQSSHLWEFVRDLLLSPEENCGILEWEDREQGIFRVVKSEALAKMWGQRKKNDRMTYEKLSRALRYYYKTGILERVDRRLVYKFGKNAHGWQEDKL
The settings on record: protein: recombinant; tags: N-terminal GST; dsDNA, one strand shown. An outline of the steps:
as §1

For the next experiment, the target named is T12, ETV3 (Homo sapiens, UniProt P41162-2 1-143).
T12 sequence: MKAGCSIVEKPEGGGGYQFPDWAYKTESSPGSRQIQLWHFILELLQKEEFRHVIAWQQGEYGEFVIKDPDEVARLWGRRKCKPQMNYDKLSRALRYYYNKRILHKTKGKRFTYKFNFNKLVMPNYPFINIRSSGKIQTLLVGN
The settings on record: protein: recombinant; tags: N-terminal GST; dsDNA, one strand shown. Put shortly:
as §1

In the next experiment the target is ETV6 (Homo sapiens, UniProt P41212 1-452). The settings on record: protein: recombinant; tags: N-terminal GST; dsDNA, one strand shown. Put shortly: as §1
Sequence of ETV6 (P41212 whole entry): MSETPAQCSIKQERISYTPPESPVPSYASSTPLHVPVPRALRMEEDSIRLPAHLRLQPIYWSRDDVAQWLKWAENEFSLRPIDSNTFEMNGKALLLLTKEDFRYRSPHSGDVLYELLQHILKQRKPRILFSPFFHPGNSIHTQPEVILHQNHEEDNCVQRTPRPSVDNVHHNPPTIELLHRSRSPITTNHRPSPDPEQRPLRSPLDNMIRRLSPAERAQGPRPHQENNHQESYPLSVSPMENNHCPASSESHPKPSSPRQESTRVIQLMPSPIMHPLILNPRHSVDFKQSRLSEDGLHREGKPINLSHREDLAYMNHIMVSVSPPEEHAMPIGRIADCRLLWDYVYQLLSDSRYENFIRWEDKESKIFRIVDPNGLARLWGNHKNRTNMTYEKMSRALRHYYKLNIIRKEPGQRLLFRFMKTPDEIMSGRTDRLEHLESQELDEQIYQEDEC

Sequence of ELF4 (Q99607 whole entry): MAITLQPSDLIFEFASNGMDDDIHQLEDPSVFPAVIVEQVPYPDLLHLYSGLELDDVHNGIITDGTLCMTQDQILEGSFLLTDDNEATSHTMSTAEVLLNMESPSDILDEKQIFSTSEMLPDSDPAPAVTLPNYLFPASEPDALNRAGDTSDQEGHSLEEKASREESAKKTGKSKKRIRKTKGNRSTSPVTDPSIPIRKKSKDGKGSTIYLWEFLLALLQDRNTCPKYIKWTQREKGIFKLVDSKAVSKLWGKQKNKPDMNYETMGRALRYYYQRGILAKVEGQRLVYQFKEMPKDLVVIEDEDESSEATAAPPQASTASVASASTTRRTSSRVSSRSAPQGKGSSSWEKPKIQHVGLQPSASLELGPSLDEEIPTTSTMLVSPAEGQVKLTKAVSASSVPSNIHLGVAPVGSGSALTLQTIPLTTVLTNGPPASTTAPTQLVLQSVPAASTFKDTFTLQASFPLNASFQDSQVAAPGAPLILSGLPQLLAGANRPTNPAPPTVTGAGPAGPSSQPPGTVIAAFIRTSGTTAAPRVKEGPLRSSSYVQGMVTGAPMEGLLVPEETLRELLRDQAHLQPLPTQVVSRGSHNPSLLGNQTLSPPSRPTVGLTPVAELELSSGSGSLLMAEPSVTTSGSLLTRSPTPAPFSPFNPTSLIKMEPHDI
Sequence of HSF1 (Q00613 whole entry): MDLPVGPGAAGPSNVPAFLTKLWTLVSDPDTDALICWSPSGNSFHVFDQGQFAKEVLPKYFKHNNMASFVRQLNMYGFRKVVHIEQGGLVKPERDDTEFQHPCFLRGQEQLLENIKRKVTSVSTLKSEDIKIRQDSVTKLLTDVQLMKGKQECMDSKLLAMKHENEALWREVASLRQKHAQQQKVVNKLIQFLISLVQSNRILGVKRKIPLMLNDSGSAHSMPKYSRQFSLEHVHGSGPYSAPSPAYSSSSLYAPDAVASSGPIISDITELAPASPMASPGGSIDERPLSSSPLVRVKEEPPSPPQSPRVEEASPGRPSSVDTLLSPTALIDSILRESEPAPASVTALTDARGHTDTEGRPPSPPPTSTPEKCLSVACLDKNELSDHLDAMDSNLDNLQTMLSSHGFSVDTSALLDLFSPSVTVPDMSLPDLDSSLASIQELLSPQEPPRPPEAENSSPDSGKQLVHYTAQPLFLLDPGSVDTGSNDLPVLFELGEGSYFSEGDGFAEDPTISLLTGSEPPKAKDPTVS
Sequence of ETV1 (P50549 whole entry): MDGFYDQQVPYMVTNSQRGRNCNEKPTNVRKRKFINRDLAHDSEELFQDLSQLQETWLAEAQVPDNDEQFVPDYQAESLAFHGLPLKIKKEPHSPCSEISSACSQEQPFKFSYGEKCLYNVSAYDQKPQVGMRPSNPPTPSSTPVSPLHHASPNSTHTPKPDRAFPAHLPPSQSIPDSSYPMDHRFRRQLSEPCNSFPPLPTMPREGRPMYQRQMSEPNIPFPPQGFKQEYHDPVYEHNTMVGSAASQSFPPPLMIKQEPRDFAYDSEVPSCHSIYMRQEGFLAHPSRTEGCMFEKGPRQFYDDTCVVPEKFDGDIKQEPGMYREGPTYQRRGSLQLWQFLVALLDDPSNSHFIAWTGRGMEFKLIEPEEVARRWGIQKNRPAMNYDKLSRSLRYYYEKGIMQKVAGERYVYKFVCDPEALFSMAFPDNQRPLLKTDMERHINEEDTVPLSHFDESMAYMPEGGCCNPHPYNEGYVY
Sequence of CRX (O43186 whole entry): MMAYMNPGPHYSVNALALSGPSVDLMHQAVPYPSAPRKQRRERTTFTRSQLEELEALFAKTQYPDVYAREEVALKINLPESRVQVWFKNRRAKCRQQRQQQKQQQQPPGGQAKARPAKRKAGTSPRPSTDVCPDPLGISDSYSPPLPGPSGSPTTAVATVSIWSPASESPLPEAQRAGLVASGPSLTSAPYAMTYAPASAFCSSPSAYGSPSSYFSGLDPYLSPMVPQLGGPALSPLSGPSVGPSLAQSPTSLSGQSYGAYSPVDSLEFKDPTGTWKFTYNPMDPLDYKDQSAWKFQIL

With ACCCTT, the binding signal with FEV is 1.21 fold enrichment (6-mer frequency, TF over GST control); with ETV5, 1.25 fold enrichment (6-mer frequency, TF over GST control); with HSF1, 1.09 fold enrichment (6-mer frequency, TF over GST control); in the experiment with SPIC, 1.02 fold enrichment (6-mer frequency, TF over GST control); with ELF4, 1.26 fold enrichment (6-mer frequency, TF over GST control); with ELK4 it was 1.08 fold enrichment (6-mer frequency, TF over GST control). For the same sequence, the binding signal was 1.33 fold enrichment (6-mer frequency, TF over GST control) with ETV2; 1.23 fold enrichment (6-mer frequency, TF over GST control) with ELF3; 1.15 fold enrichment (6-mer frequency, TF over GST control) with CRX; 1.18 fold enrichment (6-mer frequency, TF over GST control) with ETV1; 1.2 fold enrichment (6-mer frequency, TF over GST control) with ERF; 1.21 fold enrichment (6-mer frequency, TF over GST control) in the experiment with ETV3L. For the same sequence, the binding signal is 1.1 fold enrichment (6-mer frequency, TF over GST control) with ETS2; 1.2 fold enrichment (6-mer frequency, TF over GST control) with SPDEF; 1.1 fold enrichment (6-mer frequency, TF over GST control) in the experiment with ETV7; 1.19 fold enrichment (6-mer frequency, TF over GST control) in the experiment with ELF5; 1.19 fold enrichment (6-mer frequency, TF over GST control) with ETV3; 1.15 fold enrichment (6-mer frequency, TF over GST control) with ETV6.

The values are drawn from article PMC7862700, “An all-to-all approach to the identification of sequence-specific readers for epigenetic DNA modifications on cytosine”.
